Screens deposited in PubChem by University of Kansas High Throughput Screening Laboratory.
Most compounds without a hit are left out; they make up all but 3.5% or so of the library.
Pf apPOL block: Pf-apPOL DNA polymerase inhibition; Recombinant Pf-apPOL, molecular beacon fluorescence, 1.5 h; inhibition, % at 10 µM; hit rate 0.25% among 210,000; AID 1794808
mHTT-CaM PPI inh: inhibitors of human mutant huntingtin-calmodulin interaction; AlphaScreen His-mHTT/GST-CaM binding, luminescence; P42858; inhibition, % at 15 µM; AID 1671202; hit rate 3.6% among 190,000
Of the large screens only hits and unclear results are named; the others gave an inactive call. Cut-off read from the data, not from the text of the source: active = inhibition above about 50%; inactive = the rest.

COc1ccc(NS(=O)(=O)c2ccc(NS(=O)(=O)c3ccc(NC(C)=O)cc3)cc2)cc1	none
O=C(c1cccc(Br)c1)N1CCN(c2ccccc2F)CC1	none
CCc1ccc(NC(=O)c2cnn3c2NC(c2cccc(OC)c2)CC3C(F)(F)F)cc1 (stereo not drawn)	none
CCOc1ccc(C2=NC3(CCN(C(C)=O)CC3)NC(c3ccccc3O)C2)cc1 (stereo not drawn)	mHTT-CaM PPI inh 51
O=C(Cc1cccc(F)c1)N1CCCC(c2ccnc(Nc3cccc(F)c3)n2)C1 (stereo not drawn)	mHTT-CaM PPI inh 73
CN1CCCc2cc(CCNC(=O)C34CC5CC(CC(C5)C3)C4)ccc21	mHTT-CaM PPI inh 53
O=[N+]([O-])c1ccc(Cl)cc1Sc1nc2ccccc2[nH]1	none
Cc1nc(SCc2ccccc2)[nH]c(=O)c1CC(=O)O	none
CN(C)c1ccc(C2CC(c3ccccc3)=NN2C(=O)c2ccc(F)cc2)cc1 (stereo not drawn)	none
COc1ccccc1N1CCN(C(=O)CCc2ccccc2)C(C)C1=O (stereo not drawn)	none
COc1cc(Cl)c(C)cc1NC(=O)c1cccnc1	Pf apPOL block 97
COCCn1cc2c3c(cccc31)CN(C(=O)c1ccc(C)cc1)CC2	mHTT-CaM PPI inh 68
COc1cc(F)ccc1S(=O)(=O)n1cnc2ccccc21	none
C=CCc1c(C)nc(SCCCC)[nH]c1=O	none
Cc1cccc(NC(NC(=O)c2ccc([N+](=O)[O-])cc2)C(Cl)(Cl)Cl)c1 (stereo not drawn)	mHTT-CaM PPI inh 76
CSc1ccc(/C=N/N2CCN(C3c4ccccc4-c4ccccc43)CC2)cc1	none (no result: Pf apPOL block)
c1ccc2c(c1)CCN(Cc1nc(-c3ccc(N4CCCCC4)nc3)no1)C2	none
CCOc1c(Br)cc(C2Nc3ccc([N+](=O)[O-])cc3C3C=CCC32)cc1OC (stereo not drawn)	mHTT-CaM PPI inh 58
CCN(C)c1nc(-c2cccc(F)c2)c2c(N)n(-c3cccc(F)c3)nc2n1	mHTT-CaM PPI inh 57
O=C1CCc2cccc3cccc1c23	none (no result: mHTT-CaM PPI inh)
O=C(C=Cc1cccs1)Nc1ccc(F)cc1	none (no result: mHTT-CaM PPI inh)
Cc1cc(C)cc(-n2ccnc(NC(=O)c3ccccn3)c2=O)c1	mHTT-CaM PPI inh 74
O=C(Nc1ccc(Oc2ccccc2)cc1)c1ccncc1	none
CC1CCCN(CCCNC(=O)C2CCN(c3ccc(N4CCCCC4)nn3)CC2)C1 (stereo not drawn)	none
COc1ccc([C@H]2C=C3CNS(=O)(=O)[C@H]3C[C@H]2OC(=O)c2ccc(Cl)cc2)cc1	mHTT-CaM PPI inh 60
O=C(NCc1ccc2c(c1)OCO2)c1ccc2nc(-c3ccccn3)c(-c3ccccn3)nc2c1	Pf apPOL block 61
COc1ccccc1Nc1ncc2c(n1)CCN(Cc1ccc(F)cc1)C2	none
CCN(CC)c1ccc2cc(C(=O)Nc3ccccc3C)c(=O)oc2c1	none
COc1ccc(/C=C2\SC(=N)N(c3nonc3N)C2=O)cc1	none
COc1ccc(N=Cc2c(NCc3ccccc3)nc3c(C)cccn3c2=O)cc1	none
Cc1ccccc1-n1nc2c(c1NC(=O)c1ccc(Cl)c([N+](=O)[O-])c1)CSC2	mHTT-CaM PPI inh 56.0
COc1ccc(C(C)=O)cc1CSc1cc(C)c2ccccc2n1	none
Cc1ccc2c(c1)/C(=C/c1nc3ccccc3c(=O)n1C)C(=O)N2	none
CN1CCN(c2ccc([N+](=O)[O-])c(Sc3cccc4cccnc34)c2)CC1	none
COc1ccc(-c2nc3ccc(C)cn3c2NC(=O)C2CCCCC2)cc1	none
O=C(Nc1cccc(F)c1)c1cnc(-c2ccc(F)cc2)nc1-c1ccncc1	Pf apPOL block 64
Cc1nn(C2CCS(=O)(=O)C2)c(C)c1N1CCN(C(=O)c2cc3ccccc3[nH]2)CC1 (stereo not drawn)	mHTT-CaM PPI inh 54
O=C(NCc1ccco1)c1cc(Sc2ccccc2Cl)nc2ccccc12	none
O=C(c1cccc([N+](=O)[O-])c1)N1CCOCC1	none
Cc1ccc(N2CCN(Cc3nc(C(=O)NC4CC4)co3)CC2)cc1	mHTT-CaM PPI inh 91.8
COCCNC(=O)c1cnn2c(C)c(Cc3cccc(Cl)c3)c(C)nc12	none
CN1CCN(C(=O)CN(C)S(=O)(=O)c2ccc(Cl)cc2)CC1	none
CC(=O)N1CCC(CC(=O)N2CCCCC2CCN2CCCC2)CC1 (stereo not drawn)	none
COc1ccc(CN2CCc3nc(N4CCOCC4)ncc3C2)c(OC)c1OC	none
COc1ccc(NC(=O)c2c(NCc3ccccn3)sc3c2CCC(C)C3)c(OC)c1 (stereo not drawn)	none
O=C(c1cccc(Cl)c1)N1CCN(c2ccccc2)CC1	none
COc1ccc(C2CC(=O)Oc3cc(OC)ccc32)cc1 (stereo not drawn)	none
COc1cc([N+](=O)[O-])c(OC)cc1Cl	none (no result: Pf apPOL block)
COc1cccc(NC(=O)N2CC3CCCN3c3ccccc32)c1 (stereo not drawn)	mHTT-CaM PPI inh 73
COc1ccc(S(=O)(=O)N=C2C=C(Br)C(=O)C(Br)=C2)cc1	none
COc1ccc(NC(=O)Nc2cccc(C)n2)cc1	none
O=C(Nc1nnc(C2CC(=O)N(c3ccccc3)C2)o1)c1cccc(Cl)c1 (stereo not drawn)	mHTT-CaM PPI inh 61
CCCn1cnnc1C1CCCN(Cc2cn[nH]c2-c2cccs2)C1 (stereo not drawn)	none
COc1ccc(OC)c(NC(=O)c2c(NC(=O)CN3CCCC(C)C3)sc3c2CCC3)c1 (stereo not drawn)	none
COc1ccc2[nH]cc(CCNC(=O)c3ccc(Cl)cc3)c2c1	none
COc1ccc(OC)c(NC(=O)N2CCOc3ccc(Cl)cc32)c1	none
COc1cccc(CNC(=O)c2c[nH]n3c(=O)c(Cc4ccccc4F)c(C)nc23)c1	mHTT-CaM PPI inh 72
COCCNC(=O)NCC1(O)CCCC1	none
O=C(Nc1ccccc1)OCCOc1ccc(I)cc1	none
Cc1[nH]nc2c1C(c1cccs1)C(C#N)=C(N)O2 (stereo not drawn)	none
C[C@@H](c1ccccc1)N1C[C@@H](COCc2ccccc2)Oc2cc(N3CC[C@@H](O)C3)ccc2S1(=O)=O	mHTT-CaM PPI inh 56.4
C[C@@H](c1ccccc1)N1C[C@H](COCc2ccccc2)Oc2cc(N3CC[C@@H](O)C3)ccc2S1(=O)=O	mHTT-CaM PPI inh 52.5
O=C(c1cccs1)N1CCCC(c2ccnc(Nc3ccccc3)n2)C1 (stereo not drawn)	mHTT-CaM PPI inh 61.3
COc1ccc2oc(=O)c(C(=O)OC3CCCCC3)cc2c1	none
COc1ccc(C(C(=O)Nc2ccc3c(c2)OCO3)N(C)C(=O)CNC(C)=O)cc1 (stereo not drawn)	none
COc1ccc(NC(NC(=O)c2ccc(Cl)cc2)C(Cl)(Cl)Cl)cc1 (stereo not drawn)	mHTT-CaM PPI inh 57
CC(=O)N1CCN(c2nc3c(s2)CC(C(=O)Nc2cccc(C(C)(C)C)c2)CC3)CC1 (stereo not drawn)	mHTT-CaM PPI inh 54
Cc1ccc(-n2cc(C(=O)Nc3ccc(F)cc3F)c3ccccc3c2=O)cc1C	none
Cc1cccc(CNC(=O)c2nn(C)c3c2CN(C(=O)C(C)C)CC3)c1	Pf apPOL block 67
COCCn1cc2c3c(cccc31)CN(C(=O)c1ccccn1)CC2	none
COCc1[nH]nc2c1C(c1cccs1)C(C#N)=C(N)O2 (stereo not drawn)	none (no result: Pf apPOL block)
Cc1ccc(C(=O)Nc2ccc(S(=O)(=O)O)c3cc(S(=O)(=O)O)cc(S(=O)(=O)O)c23)cc1NC(=O)c1cccc(NC(=O)Nc2cccc(C(=O)Nc3cc(C(=O)Nc4ccc(S(=O)(=O)O)c5cc(S(=O)(=O)O)cc(S(=O)(=O)O)c45)ccc3C)c2)c1	Pf apPOL block 53 (no result: mHTT-CaM PPI inh)
Cc1[nH]c2ccccc2c1SCCNC(=O)c1ccccc1F	mHTT-CaM PPI inh 99
O=C1NCCN(Cc2ccccc2)C1=O	none
COc1ccc(-c2nc(-c3ccc(Br)cc3)no2)cc1[N+](=O)[O-]	none
CC(C)(C)c1[nH]nc2c1C(c1cn[nH]c1-c1ccc(F)cc1)C(C#N)=C(N)O2 (stereo not drawn)	none
O=C(Nc1c(F)cccc1F)c1cc2c(=O)oc3ccccc3c2s1	none
CC(C)(C)c1ccc(S(=O)(=O)N=C2C=CC(=O)c3ccccc32)cc1	mHTT-CaM PPI inh 94.0
O=C(CSc1nnc(-c2ccco2)c(-c2ccco2)n1)Nc1ccc(Cl)cc1Cl	mHTT-CaM PPI inh 85.0
Cc1ccc(-c2ncc(C(=O)N3CCCCCC3)c(-c3ccncc3)n2)cc1	mHTT-CaM PPI inh 56
